Data on 67 molecules can be found in PubChem BioAssay AID588342 (National Center for Advancing Translational Sciences (NCATS), 2011).

Out of some 360,000 compounds screened, about 25,000 (6.9%) were called active. Not shown: some 9% with an inconclusive outcome. The call rests on the fitted dose curve; in most records, active means well fitted inhibition curve with a large enough effect; inconclusive means small, poorly fitted or top-dose-only effect; inactive means flat fitted curve, though single readings scatter. What follows is part of a selection rich in actives, with near analogues and random picks from the rest. A call without a number means that no potency is given here.
Potency means the concentration at half of the fitted maximal effect.

Chain of Luciferin 4-monooxygenase (Photinus pyralis) (P08659 whole entry, looked up): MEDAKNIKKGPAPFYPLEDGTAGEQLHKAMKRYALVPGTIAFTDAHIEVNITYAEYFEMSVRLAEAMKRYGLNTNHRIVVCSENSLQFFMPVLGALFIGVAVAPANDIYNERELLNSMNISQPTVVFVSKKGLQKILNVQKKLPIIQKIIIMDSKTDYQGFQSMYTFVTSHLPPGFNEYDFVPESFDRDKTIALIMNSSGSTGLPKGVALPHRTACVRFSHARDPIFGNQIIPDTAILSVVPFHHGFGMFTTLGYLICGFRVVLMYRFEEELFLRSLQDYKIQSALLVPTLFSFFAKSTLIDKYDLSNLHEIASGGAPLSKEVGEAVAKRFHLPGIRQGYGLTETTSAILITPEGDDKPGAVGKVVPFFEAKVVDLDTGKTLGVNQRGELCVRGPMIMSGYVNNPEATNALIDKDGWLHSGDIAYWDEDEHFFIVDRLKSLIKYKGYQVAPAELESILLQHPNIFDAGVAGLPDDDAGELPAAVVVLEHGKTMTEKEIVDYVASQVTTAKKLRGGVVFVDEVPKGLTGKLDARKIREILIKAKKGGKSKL

This assay concerns the target Luciferin 4-monooxygenase (Photinus pyralis) (UniProt P08659). The assay is described as follows: qHTS profiling assay for firefly luciferase inhibitor/activator using purifed enzyme and Km concentrations of substrates (counterscreen for miR-21 project). Further: nearly all actives have a fitted effect of over 55% in size. As to conditions: purified FLuc, luminescence inhibition; series mostly up to 57.5 µM. Summed up: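 Biochemical qHTS of compounds, final roughly 60 µM downward over six points, against 10 nM purified firefly luciferase using Km concentrations of substrates (10 uM D-luciferin, 10 uM ATP) in Tris acetate pH 7.5 buffer; luminescence output.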
Background: qHTS replaces the single test concentration by a dilution series.
With `COc1ccc(NC(=O)c2ccc3nc(CCc4ccccc4)oc3c2)c(OC)c1`, the Potency entry was “inactive”.

Consider `O=C(Nc1ncccc1O)c1ccc(C(=O)c2ccccc2)cc1`, for which the Potency was 26.9 µM (active).

As for `COc1cc(/C=C(/NC(=O)c2ccc(Cl)cc2Cl)C(=O)O)cc(OC)c1OC`, the Potency entry was “inactive”.

Consider `CC(=O)NC(Cc1c[nH]c2ccccc12)C(=O)O` (configuration not stated), for which the Potency entry was “inactive”.

With `Nc1ccc(-c2nnc(-c3ccc(-c4ccccc4)cc3)o2)cc1`, the Potency was 2.69 µM (active).

On to `Cc1cccc(C(=O)N2CCc3cc(CNC(=O)Cc4ccc(F)cc4)ccc32)c1`, for which the Potency result was “inactive”.

Take `NC(=O)COc1ccccc1C(=O)NC12CC3CC(CC(C3)C1)C2`: the Potency entry is “inactive”.

For `O=C(N/N=C/C=C/c1ccco1)c1cccs1`, the Potency was 26.9 µM (active).

Turning to `COc1cc(OC)cc(C(=O)Nc2c(C(=O)Nc3ccc(F)cc3)oc3ccccc23)c1`, the Potency is 2.69 µM (active).

On to `COc1ccc(NS(=O)(=O)c2ccc(Oc3c(C#N)cccc3C#N)cc2)cc1`, for which the Potency entry was “inactive”.

As to `Cc1ccc2nc(/C(C#N)=C/c3ccc(-c4ccc(C(=O)OC(C)C)cc4)o3)[nH]c2c1`, the Potency result was “inactive”.

Regarding `COC(=O)c1cc(NC(=O)c2ccco2)ccc1N1CCOCC1`, the Potency entry is “inactive”.

For `O=C(NCCc1ccccc1)c1ccc2c(c1)N(Cc1ccc(F)cc1)C(=O)c1ccccc1S2(=O)=O`, the Potency entry was “inactive”.

Consider `C/C(=N\NC(=S)Nc1ccc(C)cc1)c1cc2ccccc2o1`, for which the Potency was 12 µM (active).

Take `COc1cccc(N2CCN(CC(=O)Nc3ccnn3C3CCCC3)CC2)c1`: the Potency result is “inactive”.

With `COc1ccc(NC(=O)CCNS(=O)(=O)c2ccc3c(c2)CCCC(=O)N3)cc1Cl`, the Potency result is “inactive”.

In the case of `Cc1ccc(C)c(C(C)NC(=O)C2CCCO2)c1` (configuration not stated), the Potency result is “inactive”.

Turning to `COc1ccccc1OCc1nc2ccccc2s1`, the Potency is 0.601 µM (active).

For `Cc1cccc(-n2nc3c(c2NC(=O)c2cc4ccccc4o2)CS(=O)(=O)C3)c1`, the Potency result is “inactive”.

Regarding `Cc1cc(C)cc(NC(=O)Cn2c(=O)c3ccccc3n3nncc23)c1`, the Potency result is “inactive”.

In the case of `CSc1ccccc1OCc1cc(C(=O)N2C[C@H]3CC[C@H]2C3)no1`, the Potency is 10.7 µM (active).

For `COc1ccccc1NC(=O)/C=C/C(N)=O`, the Potency result is “inactive”.

Turning to `Oc1ccc(-c2cccc(-c3ccc(O)cc3)c2)cc1`, the Potency was 16.9 µM (active).

For the molecule `CCOC(=O)c1cccc(NC(=O)CCOc2ccccc2)c1`, the Potency entry is “inactive”.

For `Cc1ccc(NC(=O)CN(C)C(=O)COC(=O)c2nccnc2N)cc1`, the Potency result was “inactive”.

On to `CCOc1ccc2nc(N3CCC(C(=O)Nc4cc(C)ccc4C)CC3)sc2c1`, for which the Potency entry is “inactive”.

On to `COc1cc(OC)cc(C(=O)NCC(=O)OCc2csc(-c3ccccc3)n2)c1`, for which the Potency entry is “inactive”.

Consider `CCOC(=O)c1ccc(N2C(=O)c3[nH]nc(-c4ccccc4)c3C2c2ccc(C(C)C)cc2)cc1` (configuration not stated), for which the Potency entry was “inactive”.

Consider `Cc1ccccc1CN1CCC(CNC(=O)c2c(C)oc3ncnc(N4CCCCC4)c23)CC1`, for which the Potency entry was “inactive”.

Regarding `COc1ccc2[nH]c3ccc(OC)cc3c2c1`, the Potency was 21.3 µM (active).

On to `COc1ccc(C(=O)Nc2ccc(C3(C#N)CCCC3)cc2)cc1OC`, for which the Potency was 10.7 µM (active).

Turning to `N#Cc1ccc(OCc2nnc(-c3ccc([N+](=O)[O-])cc3)o2)cc1`, the Potency entry was “inactive”.

For the molecule `CCN1C(=O)c2ccccc2S(=O)c2ccc(C(=O)NCc3ccc(F)cc3)cc21` (configuration not stated), the Potency result is “inactive”.

Take `Cc1ccc(S(=O)(=O)c2nc(-c3cccs3)oc2N2CCCCC2)cc1`: the Potency result was “inactive”.

For the molecule `Cc1c(C(=O)Nc2cccc(-c3nnc4n3CCCCC4)c2)oc2ccccc12`, the Potency was 19 µM (active).

With `Cc1ccc(OCc2cc(C(=O)N(C)CCc3ccccc3)no2)cc1C`, the Potency is 23.9 µM (active).

With `NS(=O)(=O)c1cccc(NC(=O)COC(=O)/C=C/c2ccco2)c1`, the Potency result was “inactive”.

As to `CCCN(CCC)CCCNC(=O)Cn1cc2c(n1)-c1c(oc(C(=O)N3CCCC3)c1C)CC2`, the Potency result was “inactive”.

`CC(NC(=O)Nc1cccc([N+](=O)[O-])c1)c1ccc2c(c1)OCO2` (configuration not stated): the Potency result is “inactive”.

Consider `CCc1cccc(NC(=O)CCC(=O)O)c1`, for which the Potency entry was “inactive”.

Turning to `Cc1ccc(NC(=O)CN(C)C(=O)c2cccc(S(=O)(=O)N3CCCC3)c2)cc1`, the Potency entry is “inactive”.

For the molecule `CN(CC(=O)Nc1ccccc1C(F)(F)F)C(=O)Cc1ccccc1F`, the Potency result is “inactive”.

`COc1ccc(NC(=O)Cn2c(=O)n(CCC(C)C)c(=O)c3cccnc32)cc1Cl`: the Potency entry was “inactive”.

On to `Cc1cccc(NC(=O)Cn2c(C(F)(F)F)nc3ccccc32)c1C`, for which the Potency result is “inactive”.

Regarding `CC(=O)c1cc(-c2ccccc2)[nH]c1N1CCCC1`, the Potency result is “inactive”.

For the molecule `COc1ccc(CN2C(=O)C(C)S/C2=N/N=C/c2ccco2)cc1` (configuration not stated), the Potency is 15.1 µM (active).

Consider `Cc1cc(C)c(C#N)c(SCc2ccccc2C(=O)O)n1`, for which the Potency entry is “inactive”.

For `c1ccc(-n2ncc3c(N4CCCC4)ncnc32)cc1`, the Potency is 4.26 µM (active).

As to `CCCCc1nnc(NC(=O)CSc2nc(N)cc(=O)[nH]2)s1`, the Potency entry is “inactive”.

As for `O=C(Nc1nnc(Cc2ccccc2)s1)c1cnccn1`, the Potency entry was “inactive”.

Take `COc1ccccc1OCc1ccc(C(=O)N2CCN(C)CC2)o1`: the Potency entry was “inactive”.

For the molecule `Clc1ccc(CSc2nncn3c2cc2occc23)cc1`, the Potency entry is “inactive”.

On to `CNc1nc2c(C)cccn2c(=O)c1C=Nc1ccc(OC)cc1`, for which the Potency is 12 µM (active).

Regarding `CCOC(=O)c1c(Cc2ccc(Cl)cc2)c[nH]c1C`, the Potency was 19 µM (active).

As to `Cc1ccc(C(=O)OCc2nc(N)nc(Nc3ccccc3C)n2)cc1`, the Potency result is “inactive”.

In the case of `O=C(COc1ccc(/C=N/NC(=O)c2ccc(O)cc2)cc1)Nc1ccc([N+](=O)[O-])cc1`, the Potency result is “inactive”.

On to `CC(=O)c1ccccc1NC(=O)C1CC(=O)N(c2ccc3c(c2)OCCO3)C1` (configuration not stated), for which the Potency result is “inactive”.

On to `COc1ccc(N2CCN(C(=O)COc3ccc4c(C)cc(=O)oc4c3)CC2)cc1`, for which the Potency entry is “inactive”.

Regarding `O=C(CN1CCOCC1)Nc1c(Cl)cc(Cl)cc1Cl`, the Potency result is “inactive”.

For `COC(=O)CSc1nnc(-c2cccnc2)o1`, the Potency result was “inactive”.

Regarding `Cc1ccc(C(=O)Nc2ccc(NC(=O)c3cccs3)cc2)c(C)c1`, the Potency result is “inactive”.

As to `Cc1ccc(-n2c(-c3ccc(Cl)cc3)n[nH]c2=S)cc1`, the Potency result is “inactive”.

As for `COc1ccc(NC(=S)NC2CCS(=O)(=O)C2)cc1` (configuration not stated), the Potency entry was “inactive”.

As to `COc1ccc(OCCn2cc(C(=O)C3CCCCC3)c3ccccc32)cc1`, the Potency result is “inactive”.

Regarding `COc1ccccc1CN1CCC(CNC(=O)c2cnn(-c3ccccc3Cl)c2C2CCN(C(=O)OC(C)(C)C)CC2)CC1`, the Potency result was “inactive”.

On to `CCOc1ccc(CCNC(=O)c2csc3c2CCCCC3)cc1`, for which the Potency entry was “inactive”.

As to `COc1ccc(C(=O)N2CCN(c3ncccn3)CC2)cc1S(=O)(=O)N1CCOCC1`, the Potency result is “inactive”.
